The record followed here is PubChem BioAssay AID2073 (Sanford-Burnham Center for Chemical Genomics, 2009).

Molecules are shown by their SMILES. Values joined by “and” are separate entries in the source; they are usually repeats but may differ in a detail not shown here. Identical values can stand only once. Screen size: about 290,000 compounds; about 570 (0.2%) were called active. Not shown: some 1% with an inconclusive outcome. Rule as the data show it: active = inhibition mostly above about 51% (no sharp cut-off); inconclusive = no clear call, values can overlap the other calls; inactive = mostly below about 53%. For the sample, actives were picked, then their nearest neighbours and some compounds at random.

The term inhibition denotes the relative decrease from the control value, in per cent.

The test has as its target Voltage-dependent N-type calcium channel subunit alpha-1B (Homo sapiens) (UniProt Q00975). Briefly: inhibitors of Mint1-CaV2.2 protein interaction, biochemical, HTRF (AID 2073). The conditions noted are these: at 20 µM, stronger effect = higher value. (TR-FRET usually uses a lanthanide donor and a delayed reading to cut background.)

Sequence of Voltage-dependent N-type calcium channel subunit alpha-1B (Homo sapiens) (Q00975 whole entry, looked up): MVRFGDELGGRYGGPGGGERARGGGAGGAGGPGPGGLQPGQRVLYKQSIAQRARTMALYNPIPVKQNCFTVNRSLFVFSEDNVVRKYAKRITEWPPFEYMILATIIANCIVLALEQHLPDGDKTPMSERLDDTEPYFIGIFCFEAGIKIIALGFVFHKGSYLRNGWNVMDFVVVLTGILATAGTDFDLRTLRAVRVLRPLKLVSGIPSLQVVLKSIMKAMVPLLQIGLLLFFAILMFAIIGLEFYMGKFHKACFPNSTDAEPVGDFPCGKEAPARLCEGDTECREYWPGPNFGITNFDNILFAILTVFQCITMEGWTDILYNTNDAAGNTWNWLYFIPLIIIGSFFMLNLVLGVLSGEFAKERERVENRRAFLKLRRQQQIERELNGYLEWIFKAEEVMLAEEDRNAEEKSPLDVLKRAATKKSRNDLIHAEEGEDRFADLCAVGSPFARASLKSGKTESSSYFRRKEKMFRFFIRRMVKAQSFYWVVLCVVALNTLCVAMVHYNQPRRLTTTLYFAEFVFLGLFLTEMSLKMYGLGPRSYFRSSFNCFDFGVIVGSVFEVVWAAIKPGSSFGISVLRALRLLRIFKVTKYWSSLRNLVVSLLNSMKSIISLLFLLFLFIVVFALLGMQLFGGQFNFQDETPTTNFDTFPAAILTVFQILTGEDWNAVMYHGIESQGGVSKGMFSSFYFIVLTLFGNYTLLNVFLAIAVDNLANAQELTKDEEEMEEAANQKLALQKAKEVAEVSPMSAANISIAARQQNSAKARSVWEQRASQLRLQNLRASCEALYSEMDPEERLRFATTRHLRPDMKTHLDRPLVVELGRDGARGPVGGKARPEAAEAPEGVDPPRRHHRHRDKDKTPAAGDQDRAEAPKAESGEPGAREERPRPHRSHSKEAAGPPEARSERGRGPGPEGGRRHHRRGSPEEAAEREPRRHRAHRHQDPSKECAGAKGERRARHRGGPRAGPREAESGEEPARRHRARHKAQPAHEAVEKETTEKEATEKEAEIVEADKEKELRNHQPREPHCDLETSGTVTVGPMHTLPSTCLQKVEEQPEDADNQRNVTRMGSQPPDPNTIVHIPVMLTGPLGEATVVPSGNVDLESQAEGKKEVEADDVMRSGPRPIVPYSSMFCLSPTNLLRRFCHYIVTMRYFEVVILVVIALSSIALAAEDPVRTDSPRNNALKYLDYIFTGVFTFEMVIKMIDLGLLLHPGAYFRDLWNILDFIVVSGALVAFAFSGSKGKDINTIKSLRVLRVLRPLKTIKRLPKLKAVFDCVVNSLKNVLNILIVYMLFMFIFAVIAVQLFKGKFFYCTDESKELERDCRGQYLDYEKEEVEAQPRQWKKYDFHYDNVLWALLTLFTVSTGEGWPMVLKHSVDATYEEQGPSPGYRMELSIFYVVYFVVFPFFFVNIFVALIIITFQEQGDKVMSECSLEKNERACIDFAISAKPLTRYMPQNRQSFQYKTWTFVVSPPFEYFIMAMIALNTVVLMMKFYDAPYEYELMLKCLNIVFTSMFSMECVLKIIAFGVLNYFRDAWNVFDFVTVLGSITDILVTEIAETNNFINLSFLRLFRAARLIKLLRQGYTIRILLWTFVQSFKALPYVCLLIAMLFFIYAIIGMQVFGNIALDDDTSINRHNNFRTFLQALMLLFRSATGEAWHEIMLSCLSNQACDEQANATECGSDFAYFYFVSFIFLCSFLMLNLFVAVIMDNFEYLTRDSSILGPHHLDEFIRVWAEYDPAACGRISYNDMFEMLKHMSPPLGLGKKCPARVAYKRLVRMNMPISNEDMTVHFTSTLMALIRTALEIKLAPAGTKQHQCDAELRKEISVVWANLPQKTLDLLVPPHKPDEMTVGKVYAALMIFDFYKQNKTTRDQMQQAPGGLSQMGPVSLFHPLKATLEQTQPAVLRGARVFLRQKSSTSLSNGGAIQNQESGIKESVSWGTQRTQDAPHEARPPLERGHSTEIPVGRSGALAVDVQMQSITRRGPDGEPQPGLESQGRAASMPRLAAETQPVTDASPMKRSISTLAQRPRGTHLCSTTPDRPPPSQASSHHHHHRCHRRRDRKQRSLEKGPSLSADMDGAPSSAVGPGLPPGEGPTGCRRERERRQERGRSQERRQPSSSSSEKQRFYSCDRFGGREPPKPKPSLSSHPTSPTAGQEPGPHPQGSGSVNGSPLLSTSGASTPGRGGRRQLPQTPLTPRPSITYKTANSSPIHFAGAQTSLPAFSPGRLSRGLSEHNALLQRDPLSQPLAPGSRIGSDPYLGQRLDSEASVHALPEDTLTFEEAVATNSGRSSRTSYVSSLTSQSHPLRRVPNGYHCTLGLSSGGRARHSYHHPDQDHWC

Consider `CCCOc1ccc(-c2cc(C(F)(F)F)c(C#N)c(SCC(=O)O)n2)cc1`, for which the inhibition is 35.3% (inactive).
Take `O=C(O)Cn1c(O)c(C=Nc2ccccc2)sc1=S`: the inhibition is -17.7% (inactive) and -1.2% (inactive).
Regarding `Cn1c(=O)c(C(=O)COC(=O)c2cc(-c3ccco3)nc3ccccc23)c(N)n(Cc2ccccc2)c1=O`, the inhibition is 55.8% (active).
Regarding `Cc1ccc(N=C2NC(=O)/C(=C/C=C/c3ccco3)S2)cc1`, the inhibition was 36.2% (inactive).
In the case of `CCc1nn2c(=O)cc(COc3ccc(/C=C4\C(=N)N5N=C(C)SC5=NC4=O)cc3)nc2s1`, the inhibition is 60% (active).
Turning to `O=C(Nc1cccc(S(=O)(=O)N2CCCCC2)c1)c1c2c(nc3ccccc13)CCN(Cc1ccccc1)C2`, the inhibition was 40.8% (inactive).
In the case of `O=C1NN(c2ccccc2)C(=O)/C1=C\c1ccc(-c2cc([N+](=O)[O-])ccc2O)o1`, the inhibition is 31.4% (inactive).
`CNC(=O)c1c(O)c2cccc3c2n(c1=O)CCC3`: the inhibition is 22.2% (inactive).
With `COc1ccc2c(n1)Sc1nc3ccccc3nc1N2`, the inhibition was 78.9% (active).
Regarding `CC1=CC(C)(C)N(C)C(=O)N1c1ccc(Cl)cc1`, the inhibition is -2.6% (inactive).
On the same count and under the same terms, under `CCN(CC)CCNC(=O)c1ccc(NC(=O)COc2ccccc2F)cc1` stands -0.2% (inactive).
For `CCc1ccccc1NS(=O)(=O)c1cccc2nsnc12`, the inhibition is 4.2% (inactive).
Still for that read-out and setting: under `CC1CCN(C(=O)C2CCCN(S(=O)(=O)c3cccc4nsnc34)C2)CC1` (configuration not stated) stands 5.2% (inactive).
Take `C=CCN1C(=O)N/C(=C/c2ccc(N3CCOCC3)o2)C1=O`: the inhibition is 55.4% (inactive). For the same compound, the inhibition (measured here: average of repeat tests) amounted to 7.9%.
In the case of `COCCn1c(SCC(=O)Nc2ccc(NC(C)=O)cc2)nc2ccccc2c1=O`, the inhibition was -7.5% (inactive).
Consider `OCCN1CCN(c2ncnc3c2sc2nc(N4CCOCC4)c4c(c23)CCC4)CC1`, for which the inhibition was 3.4% (inactive).
Same read-out and setting: under `CSCCC(NC(=O)OC(C)(C)C)C(=O)NC(C(=O)NC(CC(C)C)C(N)=O)C(C)C` (configuration not stated) stands 15.6% (inactive).
`O=C(O)C1Nc2c(C(F)(F)F)ccc(Cl)c2C2C=CCC12` (configuration not stated): the inhibition is 7.3% (inactive).
Turning to `Cc1ccc(CSc2nnc(SCC(=O)N/N=C/C=C/c3ccco3)s2)cc1`, the inhibition is 35.3% (inactive).
With `OCc1ccccc1N=c1ssnc1Cl`, the inhibition is 9.9% (inactive).
For `NC(=O)COC(=O)c1cc(-c2ccco2)nc2ccccc12`, the inhibition is 14.1% (inactive).
The same measure, in the same setting: the figure for `COc1ccc(N/C(=N/c2nc(C)cc(C)n2)NC(=O)c2ccccc2)cc1` is 8.5% (inactive); for `CC(C)c1ccc(OCC(O)CN2CCCC2)cc1` (configuration not stated) it is -4.2% (inactive); for `CC(C)(C)OC(=O)N/N=C/c1cc(N=Nc2ccccc2)ccc1O` it is 3.5% (inactive).
On to `CCOc1ccc(CCNC(=O)CSc2nnnn2C)cc1OCC`, for which the inhibition is 0% (inactive).
Still for that read-out and setting: under `O=C(OCc1nnc(-c2ccc(Cl)cc2)o1)c1ccncc1` stands 7.7% (inactive).
On to `CCCN1C(=O)c2cccc3c(N4CCCCC4)ccc(c23)C1=O`, for which the inhibition is 11.8% (inactive).
As for `COC(=O)/C=C1/SC(=Nc2ccc(C)cc2C)NC1=O`, the inhibition is 0.9% (inactive).
Turning to `Cc1ccc(/C=C/C(=O)Nc2ccc(O)c3c(=O)cc(-c4ccccc4Cl)oc23)cc1`, the inhibition was 13% (inactive).
With `CCOC(=O)c1c(N2C(=O)C=CC2=O)sc(C)c1C`, the inhibition is 65.5% (active).
On to `COc1cc(C(=O)NS(=O)(=O)c2ccccc2C)ccc1Cc1cn(C)c2ccc(NC(=O)OC3CCCC3)cc12`, for which the inhibition was 51.7% (active).
As for `CC(/C=N/NC(=O)c1cc(-c2ccc3ccccc3c2)n[nH]1)=C\c1ccco1`, the inhibition is 73.3% (active).
With `COC(=O)C1C(O)=C(C=NC2CCCCC2)C(=O)CC1(C)C` (configuration not stated), the inhibition was 10.7% (inactive).
Same read-out and setting: under `O=C(CCl)Nc1nc(-c2ccco2)c(-c2ccco2)s1` stands 66% (active).
With `O=C(N/N=C/c1ccc([N+](=O)[O-])o1)c1cn(-c2ccccc2)nc1-c1ccc(Cl)cc1`, the inhibition is 67.5% (active).
For the compound `CCOc1cc(C2CC(=O)NC(SCC)=C2C#N)ccc1O` (configuration not stated), the inhibition was 5.2% (inactive).
For the compound `CCOc1cccc2sc(Nc3nc4ccc(NC(C)=O)cc4s3)nc12`, the inhibition was 28.4% (inactive).
`C#CCOCCOCCOCCNc1nc(N2CCN(C(=O)[C@H](Cc3ccc(O)cc3)n3cc([C@@H](N)CC(C)C)nn3)CC2)nc(N2CCN(C(=O)[C@H](Cc3cc4ccccc4[nH]3)n3cc([C@@H](N)CC(C)C)nn3)CC2)n1`: the inhibition is 22.3% (inactive).
Take `O=C(N/N=C/c1sc(N2CCOCC2)nc1-c1ccccc1)c1cccc(S(=O)(=O)N2CCCC2)c1`: the inhibition was 51.1% (active).
Regarding `Cc1ccc(N2C(=O)C3C4C=CC(CNC(=S)N5CCN(c6ccccc6)CC5)(O4)C3C2=O)cc1` (configuration not stated), the inhibition is 45.6% (inactive).
Still for that read-out and setting: the figure for `COc1ccc(-c2nnc(SCC(=O)NCCc3ccccc3)o2)cc1` is 2.1% (inactive).
On to `COc1cc(/C=C(\C#N)c2nc(-c3cc4ccccc4oc3=O)cs2)ccc1O`, for which the inhibition is 23.3% (inactive).
With `CCOC(=O)C1(Cc2ccccc2C)CCCN(C(=O)c2ccoc2)C1` (configuration not stated), the inhibition is 14.3% (inactive).
In the case of `COc1ccccc1/C=c1\sc2nc(-c3ccco3)nn2c1=O`, the inhibition was 35.1% (inactive).
`O=C(/C=C/c1cccs1)Nc1nc(-c2ccccc2)cs1`: the inhibition is 10% (inactive).
For the compound `COC(=O)c1ccc(NC(=O)CCn2cccc2)cc1`, the inhibition is 3.2% (inactive).
For `O=c1cc(O)c2sc(Nc3cccc(C(F)(F)F)c3)nc2[nH]1`, the inhibition was 66.6% (active).
Turning to `CCOC(=O)c1c(NC(=O)COC)sc(C(C)=O)c1C`, the inhibition is 6.4% (inactive).
As for `COc1ccc(S(=O)(=O)N2c3cc(C)ccc3OCC2C(C)(C)C)cc1` (configuration not stated), the inhibition is -0.4% (inactive).
`COC(c1ccccc1)c1nnc(CCC(=O)NCc2cccc(-n3cccn3)c2)o1` (configuration not stated): the inhibition is 10.4% (inactive).
`COc1ccc(CNC(=O)Cc2cn(C)c3ccccc23)c(OC)c1`: the inhibition was 5.9% (inactive).
Turning to `COc1ccc(N2C(=O)N(Cc3ccc(C)cc3)c3ccccc3S2(=O)=O)cc1`, the inhibition was 5.3% (inactive).
Regarding `Cc1ccc(C(=O)NCCc2nnc3ccc(SCC(=O)Nc4c(C)cc(C)cc4C)nn23)cc1`, the inhibition is 8.7% (inactive).
Turning to `O=C1NC(=S)S/C1=C/c1ccc(N2CCOCC2)o1`, the inhibition is 32.5% (inactive).
Consider `Cn1c(N)c(C(=O)COC(=O)c2cc(-c3ccccc3)nc3ccccc23)c(=O)n(Cc2ccccc2)c1=O`, for which the inhibition was 21.7% (inactive).
Consider `O=C(O)C(Cc1c[nH]c2ccccc12)NS(=O)(=O)c1ccc(Br)cc1` (configuration not stated), for which the inhibition was -0.4% (inactive).
Regarding `Oc1ccc(Br)cc1C=Nc1ccc2c3c(cccc13)CC2`, the inhibition was 53.5% (active).
On to `O=C(NCc1ccco1)c1cnc2ccccn2c1=O`, for which the inhibition was 0.3% (inactive).
On to `Cc1ccc(C)c(N(C(=O)c2csnn2)C(C(=O)NC2CCCCC2)c2ccccn2)c1` (configuration not stated), for which the inhibition is 1.3% (inactive).
Still for that read-out and setting: under `N=C1C(c2nc3ccccc3s2)=C(O)CN1NC(=O)c1ccccc1[N+](=O)[O-]` stands 14.9% (inactive); under `Cc1ccc2c(Cl)cc(Cl)c(OCC(=O)NCc3ccco3)c2n1`, 56.6% (active).
